Screening results from PubChem BioAssay.
esBAF inh: Bmi1 luciferase reporter increase in mESCs, primary screen, esBAF inhibitor project, mouse ES cells, Bmi1 luciferase knock-in, single point | 24 h; 100% = twice the neutral-well signal | 350,000 tested, 2% active | AID 602393, 2012 | reporter increase, % at 12.5 µM; in the data active means activation above about 40%; inconclusive means no clear call, values can overlap the other calls;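 further: 0% = median of the plate's neutral control wells and 100% = double that signal; a rise in the Bmi1 reporter signal indicates esBAF inhibition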
Vif inh: HIV Vif self-association inhibitors, primary screen, imaging, HEK293T, single point; HEK293T cells, Vif self-association by quenched fluorescence, 24 h; AID 602346, 2012; 340,000 tested, 0.35% active; inhibition, % at 7.49 µM; in the data active means inhibition above about 50%, passing the limit was not always enough; inconclusive means no clear call, values can overlap the other calls; inactive means below about 31%
HSF1 inh: HSF1 inhibitors in luciferase reporter cells, primary screen, cell-based, NIH3T3, luminescence. NIH3T3-HGL HSE-luciferase, MG132-induced, luminescence 8 h; hits give low values. activity change, negative = inhibition, % at 7.5 µM (by protocol). 300,000 tested, 0.77% active. AID 2098, 2009;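 active means more than half of replicate wells show activity change below -50%, luminescence cut by over half; inconclusive means some wells, but at most half, below -50%; inactive means no replicate well below -50%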;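 further: luciferase reports HSF-1 transcriptional activity via heat shock element; 0% = median of DMSO wells and -100% = zero luminescence signal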
HSF-1 act: HSF-1 activators, primary screen, NIH3T3-HGL cells, MG132 stress, luminescence, single point; 300,000 tested, 1.7% active; activation, % at 9 µM; NIH3T3-HGL HSF-1 luciferase reporter, 8 h; 100% = twice DMSO control signal; AID 504408, 2011;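 active means mean replicate activation of at least 50% with a set share of replicates each reaching 50%; inconclusive means only one of those two conditions met; inactive means mean below 50% and too few replicates reaching it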;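 further: 0% = median of the neutral control wells and 100% = twice that signal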
* hit, by the source's call; ? = inconclusive; . = not tested or not shown. Sampled rows, rich in hits. Any-hit rate of the full collection: about 3.4%.

SMILES	esBAF inh	Vif inh	HSF1 inh	HSF-1 act
O=c1[nH]c(SCc2ccc(Cl)cc2)nc2ccsc12	.	.	72	127*
CCC(=O)Nc1cccc(NC(=S)NC(=O)c2cccs2)c1	.	2	64	79*
Nc1ccccc1C#Cc1ccccc1	69*	-4	5	11
COc1ccc(C(=O)N2CCCC(c3nc(-c4cccs4)no3)C2)cc1OC (centres undefined)	-8	.	-5	-1
CC(=O)Nc1ccccc1OCc1nnc(-c2ccc(Cl)cc2)o1	66*	-3	19	3
COc1ccc(NC(=S)NC(=O)c2ccc3c(c2)OCCO3)cc1	54*	-1	.	.
CC(=O)C(C)Oc1ccc2c3c(c(=O)oc2c1C)CCCC3 (centres undefined)	58*	0	0	-10
O=C(NCCOC(=O)Nc1cccc2ccccc12)OCc1ccccc1	0	-2	.	.
CC(=O)c1ccc(OCc2cc(C(=O)N3CCN4CCCC4C3)no2)cc1 (centres undefined)	3	11	-5	14
Nc1ccc(-c2c3ccc(=O)cc-3oc3cc(O)ccc23)c(C(=O)O)c1	0	73*	.	.
Cc1c(Cl)c(C(=O)NNC(=S)Nc2ccc(F)cc2)nn1C	44	-7	41	59*
Cc1occc1C(=O)N/N=C/c1cccc2ccccc12	69*	10	27	63*
Cc1noc(C)c1S(=O)(=O)Nc1ccc2c(c1)CC(=O)N([C@@H](C)CO)C[C@H](C)[C@@H](CN(C)Cc1ccc(C(=O)O)cc1)O2	2	.	.	.
C#CCOCCOCCOCCNc1nc(N2CCN(C(=O)CCCCCCCCCCNC(=O)[C@H]([C@@H](C)CC)n3cc(CCCCCN)nn3)CC2)nc(N2CCN(C(=O)CCCCCCCCCCNC(=O)[C@H](CO)n3cc(CCCCCN)nn3)CC2)n1	-9	96*	.	.
CC(C)NC(=O)N(C)C[C@@H]1Oc2ncc(C#CCC3CCCC3)cc2C(=O)N([C@H](C)CO)C[C@@H]1C	2	.	.	.
CCC(=O)Nc1sc2c(c1C#N)CCCCC2	35	-8	16	14
Nc1ccc(OCc2ccccc2)cc1	17	14	-4	-4
CN(C)C(=O)C[C@H]1CC[C@@H]2[C@H](COc3ccc(NS(=O)(=O)c4cccc(F)c4)cc3C(=O)N2C)O1	-2	.	.	.
CCCOc1ccc(C(=O)NCC2OCCc3ccccc32)cc1OC (centres undefined)	.	-2	-4	10
CCOc1ccc(NCC(=O)c2ccc(C)cc2)cc1	.	.	-54*	-60
CNC(=O)/C(C#N)=C/c1ccc(-c2ccc(Cl)cc2)o1	80*	-1	30	73*
CCOc1ccc2nc(NC(=O)CSc3cn[nH]n3)sc2c1	-32	-1	17	55*
COc1ccccc1-c1ccc2n(c1=O)C[C@@H]1[C@@H](CO)[C@H](C(=O)N3CCCCC3)N(C)[C@H]21	-1	.	.	.
CC(=O)Nc1cc(C(=O)OCC(=O)c2ccc(Cl)cc2Cl)ccc1C	7	-5	13	18
CCOC(=O)c1c(C)[nH]c(C(=O)OCC(=O)Nc2sccc2C(N)=O)c1C	4	.	-75*	-75
SMILES	esBAF inh	Vif inh	HSF1 inh	HSF-1 act
Cc1ccc(N=C(c2cccs2)N2CCOCC2)cc1	27	63*	0	20
COCC(=O)N1C[C@@H]2[C@H](c3ccccc31)[C@@H](CO)N2C(=O)Nc1ccccc1F	-3	.	.	.
C[C@H](CO)N1C[C@H](C)[C@H](CN(C)C(=O)NC2CCCCC2)Oc2ccc(NC(=O)NC3CCCCC3)cc2CC1=O	-1	.	.	.
O=C(NC(=S)Nn1cnnc1)c1ccccc1Cl	.	4	-2	-12
O=C(C[C@H]1C=C[C@H](NC(=O)CN2CCOCC2)[C@H](CO)O1)NCc1cccc(F)c1	7	.	.	.
Cc1nn(-c2ccccc2)c2sc(C(=O)N3CCOCC3)cc12	44*	-19	10	26
CC(C)CNS(=O)(=O)c1ccc(CCC(=O)N2CCCC2)cc1	.	-6	-4	-5
N#C[C@@H]1[C@@H](c2ccccc2)[C@H](CO)N1C(=O)Cc1ccccn1	-1	.	.	.
COc1ccccc1N1CCN(/N=C/c2cccc(Cl)c2)CC1	100*	-10	16	60*
Cc1nc2ccc(Cl)cc2n1C	.	16	.	.
COc1cccc(-c2ccc3c(c2)[C@@H]2[C@@H](CCN2C(=O)c2ccc4c(c2)OCO4)[C@H](CO)N3C)c1	2	.	.	.
S=C(NCCc1ccccc1)N1CCN(Cc2ccc(Cl)c(Cl)c2)CC1	.	18	-62*	-70
NC(=O)c1c(NC(=O)c2cccs2)sc2c1CCCCCC2	105*	-4	21	11
C[C@H](CO)N1C[C@H](C)[C@H](CN(C)Cc2ccccc2)Oc2ccc(NS(=O)(=O)c3cn(C)cn3)cc2CC1=O	2	.	.	.
CCCc1ccc(C(=O)O/N=C(\N)c2ccccn2)cc1	-81	1	-83*	-83
CN1C(=O)c2cc(NC(=O)C3CCCC3)ccc2OC[C@@H]2O[C@H](CC(=O)NCC3CC3)CC[C@@H]21	-1	.	.	.
Cc1cc(=O)oc2cc(NC(=O)c3ccccc3Cl)ccc12	.	-20	21	63*
C[C@H](CO)N1C[C@H](C)[C@@H](CN(C)C(=O)Nc2ccccc2)OCCCC[C@H](C)Oc2ccc(NC(=O)Nc3cccc4ccccc34)cc2C1=O	5	.	.	.
O=C(/C=C/c1ccncc1)c1cc(Cl)ccc1O	-2	4	24	59*
Cc1ccc(C(=O)N/C(N)=N/c2nc3ccccc3o2)cc1	43*	-16	10	19
CCOC(=O)/C(C#N)=C1/C=CN(c2ccc(C)cc2)C=N1	47*	4	9	9
C/C=C/c1ccc2c(c1)O[C@H](CN(C)Cc1cncnc1)[C@H](C)CN([C@@H](C)CO)S2(=O)=O	-5	.	.	.
CC1CC(c2ccccc2)NS(=O)(=O)O1 (centres undefined)	6	8	-2	-10
CCc1cnc(N2[C@H](C#N)[C@H](c3ccc(C4=CCCC4)cc3)[C@H]2CO)s1	16	.	.	.
Cc1noc(C)c1S(=O)(=O)N(C)C[C@H]1Oc2ccc(NS(C)(=O)=O)cc2CC(=O)N([C@H](C)CO)C[C@@H]1C	1	.	.	.
Cc1ccc(Cl)cc1-n1c(SCC(=O)NCCC2=CCCCC2)nc2n[nH]c(C)c2c1=N	0	-3	33	56*
CCn1nc(C)cc1-c1nnc(SCC(=O)Nc2ccccc2)n1CCCOC	2	5	-3	0
O=[N+]([O-])c1ccc(Cl)cc1Sc1nc2ccccc2o1	7	?	6	10
O=C(Cn1cc([N+](=O)[O-])cn1)NCC1CCCO1 (centres undefined)	.	0	-63*	-71
CC1=C(C(=O)OCc2ccccc2)C(c2ccc(Br)cc2)NC(=O)N1CCCCCC(=O)O (centres undefined)	90*	1	14	3
